Screens deposited in PubChem BioAssay by National Center for Advancing Translational Sciences (NCATS).
Pf growth 48h = Primary qHTS for delayed death inhibitors of the malarial parasite plastid, 48 hour incubation; P. falciparum luciferase growth in erythrocytes, 48 h; Potency, µM (top dose mostly 28.7 µM), inactives show at the top dose activity change, negative = inhibition, most hits filed as inhibitors; 5.9% of 310,000 active; AID 504832, 2011; note: potency is the fitted concentration of half-maximal effect; % is set by controls: 0 for no effect and ±100 for the full control effect
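In quantitative HTS format, infected erythrocytes bearing luciferase-reporter parasites were treated for a single generation at 37 C. Luminescence after adding detection reagent served as the growth measure.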
HCV inhibitor = qHTS Assay for Inhibitors of Hepatitis C Virus (HCV); Huh7.5.1 HCVcc-Cre infection, luciferase reporter, 44 h; Potency, µM (top dose mostly 41.8 µM), for inactives: at the highest dose activity change, negative = inhibition, hits mostly inhibitors; 3.4% of 340,000 active; AID 651820, 2012; note: potency is the fitted concentration of half-maximal effect; % is set by controls: 0 for no effect and ±100 for the full control effect
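Luciferase read-out (15 sec integration) after a 15 min room-temperature substrate step quantifies HCVcc-Cre infection. Cells, 1,000 per well, had compound added 4 h post-plating, then virus at ~0.5 moi, and were cultured 44 h.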
Pf growth 96h = Primary qHTS for delayed death inhibitors of the malarial parasite plastid, 96 hour incubation; P. falciparum luciferase reporter growth, 96 h; Potency, µM (top dose mostly 28.7 µM), inactives show top-dose activity change, negative = inhibition, hits mostly inhibitors; 6.9% of 320,000 active; note: potency is the fitted concentration of half-maximal effect; % is set by controls: 0 for no effect and ±100 for the full control effect
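Readout is luminescence from an integrated firefly luciferase in P. falciparum. Red cells, 2% hematocrit and 0.05% parasitemia final, were cultured with compound through two parasite generations (96 hours) at 37 C, 5% CO2.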
Cycloheximide cs = Cycloheximide Counterscreen for Small Molecule Inhibitors of Shiga Toxin. AID 2314, 2010. max response, %. 12% of 300,000 active. cell reporter, cycloheximide protein synthesis inhibition counterscreen; in the data active = max response mostly above about 13%, no sharp cut-off; inactive = mostly below about 14%; note: read at 38.3 µM for the half of the compounds with a filed dose; 0% is about no effect
AMA1-RON2 inh = qHTS for Inhibitors of AMA1-RON; Towards Development of Antimalarial Drug Lead: Primary Screen. AID 720542, 2013. 0.2% of 360,000 active. AlphaScreen AMA1-biotinylated RON2 peptide binding. Potency, µM (titrated, usually from 58.2 µM), inactives show at the highest dose activity change, negative = inhibition, usual class: inhibitors;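 note: potency is the fitted concentration of half-maximal effect; 0% = vehicle wells and -100% = peptide control; nearly all actives have a fitted effect of over 45% in size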
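AMA1 (3D7) with his tag at 25 nM final met compounds first, then biotinylated RON2 peptide at 25 nM; detection used donor plus acceptor beads, 10 µg/mL apiece, read by AlphaScreen after 30 min at room temperature.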
Shiga inhibitor = A qHTS for Small Molecule Inhibitors of Shiga Toxin; Vero cells, Shiga toxin protein synthesis inhibition reporter; inhibition, % at 38.7 µM; 9.2% of 290,000 active; AID 2315, 2010; in the data active = inhibition mostly above about 28%, no sharp cut-off; inactive = mostly below about 43%; note: 0% is about no effect
* hit, by the source's call; i = inactive; ? = inconclusive; nt = not tested or not shown; [ ] = remark or other dose. A selection: hits, their analogues and other compounds. The true share with any hit is near 21%. Unless noted, calls come from the whole dose curve; as a rule, active = well fitted curve in the direction sought with a large enough effect; inconclusive = small, poorly fitted or top-dose-only effect, or another doubt; inactive = no such curve, though single readings can be large; an effect the other way counts as inactive or inconclusive.

SMILES	Pf growth 48h	HCV inhibitor	Pf growth 96h	Cycloheximide cs	AMA1-RON2 inh	Shiga inhibitor
COc1ccc(C(=O)C(=O)N2CCN(c3ccccc3F)CC2)cc1	nt	nt	nt	nt	4.4%	nt
NC(=O)C1C(=O)c2ccccc2C1(C[N+](=O)[O-])c1ccccc1 (centres undefined)	nt	-1.1%	nt	nt	-4.9%	nt
CCOC(=O)c1cn2nc(Oc3ccc(C(=O)OC)cc3)ccc2n1	?	-5.7%	-12.0%	1.0	22.3%	-1.4
Cc1ccc(/C=C2/NC(=O)[C@H](C)NC2=O)cc1	nt	12.8%	47.1%	14.9*	-3.7%	26.0
COC(=O)COc1coc(CN2CCN(c3cccc(Cl)c3)CC2)cc1=O	-4.8%	15.0%	?	-3.5	2.9%	-3.6
C[C@@H]1NC(=O)/C(=C\c2ccccc2Br)NC1=O	nt	7.8%	10.5%	-1.7	-0.7%	-6.8
CC(C)Oc1ccccc1C1NC(=O)CCC1[N+](=O)[O-] (centres undefined)	11.4%	-5.2%	-14.2%	1.5	11.7%	9.2
Cc1ccc(N2C(=O)c3ccccc3C2=O)cc1	7.0%	15.0%	13.7%	40.8*	15.4%	91.2*
Cc1c(C(=O)NCc2ccccc2CN2CCCC2)oc2c(F)cccc12	13.1µM*	-14.5%	?	nt	-11.0%	nt
c1ccc(Cn2c(SCc3cn4cccnc4n3)nnc2-c2ccco2)cc1	27.1%	26.6%	11.7µM*	2.0	-20.7%	-19.2
CC(=O)Nc1cccc(NC(=S)Nc2cccc3ccccc23)c1	18.7%	-12.0%	44.8%	44.4*	75.4%	83.8*
O=C(Nc1nnc(-c2ccccc2F)s1)Nc1ccccc1F	111.9%	1.7%	?	12.5	12.5%	19.7
NC1=NC[C@H](Cc2ccccc2)N1CCCCC1CCCCC1	?	-3.1%[8.37 µM]	11.7µM*	-0.5	10.4%	0.7
O=C(NCCCN1CCOCC1)c1cc2c(s1)CCCC2	15.5%	1.3%	nt	10.5	-2.5%	48.6
O=C(O)c1ccc(-c2cccc(Cl)c2)o1	nt	6.7%	nt	nt	2.0%	nt
CCC(O)CNC(=O)CCc1nnc(C2(c3ccc(Cl)cc3)CCC2)o1 (centres undefined)	-5.3%	6.3%	0.9%	9.4	-1.0%	11.9
O=C(Nc1ccc2c(c1)OCCO2)c1cccc(Cl)c1	30.3%	-0.4%	?	44.4*	16.4%	nt
Nc1nc2ccc(Cc3ccncc3)cc2s1	54.7%	2.1%	93.5%	20.4*	-3.6%	77.5*
COc1ccc(C(=O)Cc2ccc(F)cc2)c(OC)c1	105.5%	0.1%	?	64.4*	13.9%	79.8*
CCOC(=O)c1cn2nc(Oc3ccc(NC(C)=O)cc3)ccc2n1	0.7%	-24.4%	13.7%	25.3*	24.6%	58.7*
O=C(NCC(c1ccc(F)cc1)N1CCOCC1)c1ccc([N+](=O)[O-])o1 (centres undefined)	nt	?	nt	nt	-2.5%	nt
CC1C(=O)N2CCCc3cc(NC(=O)C4CC4)cc1c32 (centres undefined)	-5.1%	1.8%[8.37 µM]	23.9%	nt	-2.0%	nt
O=C(N/N=C/c1sc(N2CCOCC2)nc1-c1ccccc1)c1ccccc1F	?	?	?	-1.4	7.2%	-7.8
Cc1ccc(-c2ccc(C(=O)O)o2)cc1Cl	-0.1%	9.6%	0.0%	15.6*	-1.8%	38.0
CCc1nc2ccc(C(=O)NCc3ccc4c(c3)OCO4)cn2c1N(C)Cc1cccs1	nt	nt	nt	nt	-11.3%	nt
SMILES	Pf growth 48h	HCV inhibitor	Pf growth 96h	Cycloheximide cs	AMA1-RON2 inh	Shiga inhibitor
CCn1c2ccccc2c2cc(/C=N/NC(=O)c3ccccc3)ccc21	?	?	7.8%	6.5	-10.8%	14.8
C/C(=N\NC(=O)c1cc(-c2ccc(C)s2)[nH]n1)c1ccco1	75.5%	-22.8%	87.3%	39.2*	71.4%	66.1*
COCCn1ccc2c(OCC(=O)Nc3cccc(NC(C)=O)c3)cccc2c1=O	-28.6%	1.9%	?	nt	-9.0%	nt
COc1ccc(-c2nnc3n2N=C(c2c(OC)cccc2OC)CS3)cc1	nt	nt	nt	14.6	nt	9.3
CC(C)(C)[C@H]1COC(=O)CCCC/C=C\C[C@H](CC(=O)NCCO)C(=O)N1	nt	-6.2%	nt	nt	4.2%	nt
CCN(C(=O)COC(=O)CCC1CCCC1)c1c(N)n(Cc2ccccc2)c(=O)[nH]c1=O	5.5%	-5.3%	-2.4%	nt	0.4%	nt
COc1cc([N+](=O)[O-])ccc1NC(=O)Nc1cccnc1	?	-27.0%	76.3%	-5.4	6.4%	-11.0
COc1ccc(-c2ccc(-c3cc(=O)oc4cc(OC)c(OC)c(OC)c34)cc2)cc1	nt	42.7%	nt	13.5	8.1%	i
CCn1cc(C=C2C(=O)c3ccccc3C2=O)c2ccccc21	-1.5%	15.8%	?	12.3*	14.3%	-12.8
O=C(Nc1nnc(Cc2ccccc2F)s1)Nc1ccccc1F	13.0%	-11.8%	?	13.7	0.0%	25.7
COc1cccc(CN(C)C(=O)C(CCSC)NS(=O)(=O)c2ccc3c(c2)OCCO3)c1OC (centres undefined)	11.7µM*	?	?	nt	-0.4%	nt
FC(F)(F)c1cccc(-c2noc(-c3cc(-c4ccccc4)c(C(F)(F)F)s3)n2)c1	nt	nt	nt	-3.5	nt	5.2
Cc1ccc(-n2nc3c(N4CCC(C(=O)NCc5cccc(F)c5)CC4)nnc(C)c3c2C)cc1	?	-1.8%	4.15µM*	-3.1	?	-2.3
COC(=O)C1=C(c2ccc(OC(F)(F)F)cc2)C[C@@H]2CC[C@H]1N2C(=O)NCCOc1ccccc1	11.7µM*	?	4.65µM*	nt	16.2%	nt
O=C(NCc1ccco1)c1ccc(COc2cccc3ccccc23)cc1	7.38µM*	?	7.38µM*	9.4	15.1%	28.2
COc1cccc(CN2CC(C(=O)NCCc3cn4cccnc4n3)CCC2=O)c1 (centres undefined)	nt	nt	nt	nt	-7.9%	nt
CC1=C(C(=O)Nc2cccc(C(=O)NCc3ccccc3C)c2)SCCO1	?	?	-0.4%	6.8	3.6%	-5.3
O=S(=O)([O-])CCC[N+]1(CC#Cc2ccccc2)CCCCC1	7.6%	-4.1%	0.0%	-5.1	10.5%	26.0
COc1c(Cl)cccc1-c1cn2ccc(C)cc2n1	180.4%	?	293.5%	42.0*	-10.6%	80.6*
COc1ccc(CCNC(=O)CSc2cccc3cccnc23)cc1OC	-5.4%	13.4%	-21.6%	-1.9	1.1%	-4.4
